DT40 TDP1 CPT: DT40-hTDP1 cell growth loss with CPT; chicken DT40 Tdp1-/-;hTDP1 cells + 20 nM CPT, ATP luminescence, 48 h; Potency, µM (titrated, usually from 46.2 µM), for inactives: at the highest dose activity change, negative = growth inhibition, most hits filed as inhibitors; 420,000 compounds, 12% hits; also: nearly all actives have a fitted effect of over 55% in size
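Chicken DT40 Tdp1-/- cells complemented with human TDP1, 400 cells/well, exposed to compounds plus 20 nM camptothecin for at least 48 h at 37 C; viability read as ATP content by CellTiter-Glo luminescence.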
TDP1 cell noCPT: qHTS for Inhibitors of human tyrosyl-DNA phosphodiesterase 1 (TDP1): qHTS in cells in absence of CPT; Potency, µM (titrated, usually from 46.2 µM), for the others: at the top dose activity change, negative = growth inhibition, hits mostly inhibitors; 420,000 compounds, 15% hits; AID 686978, 2013; DT40 Tdp1-/- hTDP1 cells, no CPT, ATP luminescence, 48 h; also: nearly all actives have a fitted effect of over 55% in size
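Chicken DT40 Tdp1-/- cells stably complemented with human TDP1 were seeded at 400 cells/well with DMSO in place of 20 nM camptothecin. After compound pinning, cells grew at least 48 hr at 37 °C; viability read by CellTiter-Glo luminescence.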
TDP1 inh: inhibitors of human tyrosyl-DNA phosphodiesterase TDP1; Q9NUW8; recombinant TDP1, AlphaScreen DNA substrate cleavage; Potency, µM (titrated, usually from 130 µM), inactives show at the highest dose activity change, negative = inhibition, actives largely listed as inhibitors; 350,000 compounds, 0.28% hits; also: nearly all actives have a fitted effect of over 40% in size
Target sequence (Q9NUW8 whole entry, looked up): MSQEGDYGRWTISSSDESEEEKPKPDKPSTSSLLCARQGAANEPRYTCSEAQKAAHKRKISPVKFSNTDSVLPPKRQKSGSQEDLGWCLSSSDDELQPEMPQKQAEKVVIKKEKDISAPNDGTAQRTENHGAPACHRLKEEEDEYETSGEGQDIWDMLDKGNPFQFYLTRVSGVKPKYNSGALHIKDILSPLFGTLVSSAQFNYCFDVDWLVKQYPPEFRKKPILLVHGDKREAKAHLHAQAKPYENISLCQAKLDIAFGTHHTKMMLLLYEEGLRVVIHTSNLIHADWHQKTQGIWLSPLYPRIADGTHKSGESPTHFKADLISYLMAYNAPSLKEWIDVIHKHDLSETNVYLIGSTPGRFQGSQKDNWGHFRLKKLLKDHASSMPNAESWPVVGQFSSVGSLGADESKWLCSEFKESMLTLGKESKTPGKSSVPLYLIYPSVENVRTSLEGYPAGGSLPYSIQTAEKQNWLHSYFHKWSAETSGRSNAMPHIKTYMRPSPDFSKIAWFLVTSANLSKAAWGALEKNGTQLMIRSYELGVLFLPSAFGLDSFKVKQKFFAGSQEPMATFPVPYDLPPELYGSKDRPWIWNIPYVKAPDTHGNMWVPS
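Tdp1 1 nM final; 15 min RT w/ cpd; substrate 15 nM, 5 min; beads 10 ug/ml, 10 min; AlphaScreen read. Neg ctrl: no enzyme.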
Gal4-VP16 FLuc: Gal4-VP16 reporter inhibition counter-screen | Drosophila S2 Gal4-VP16 UAS-luciferase, luminescence, 20 h | Potency, µM (series often up to 53.6 µM), without a hit: at the highest dose activity, negative = inhibition, usual class: inhibitors | 310,000 compounds, 3.5% hits;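 also: Gal4-VP16 expression switched on by copper sulfate through the metallothionein promoter; nearly all actives have a fitted effect of over 50% in size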
RORgamma inh: ROR gamma (mouse) transcription inhibition | Potency, µM (titrated, usually from 53.6 µM), for inactives: at the highest dose activity change, negative = inhibition, hits mostly inhibitors | 310,000 compounds, 5.4% hits | Drosophila S2 Gal4-RORgamma UAS-luciferase reporter, 20 h | P51450; also: nearly all actives have a fitted effect of over 60% in size
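Compounds are pin-transferred onto Drosophila Schneider cells expressing a copper-inducible Gal4–ROR gamma transactivation domain fusion. After 1 hr, copper sulfate is added to 700 uM final; luciferase is read 20 hr later.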
* marks the source's active call; other numbers are inactive results; u = inconclusive; x = no result shown; [ ] = dose if it differs, or a comment. Hits are enriched below; roughly 19% of the tested compounds scored in any of these assays. Calls follow the shape of the dose curve; as a rule, active = well fitted curve in the direction sought with a large enough effect; inconclusive = small, poorly fitted or top-dose-only effect, or another doubt; inactive = no such curve, though single readings can be large; an effect the other way counts as inactive or inconclusive. % is scaled to controls: 0 for no effect and ±100 for the full control effect; potency is read from the fitted curve at half-maximal effect.

SMILES | DT40 TDP1 CPT | TDP1 cell noCPT | TDP1 inh | Gal4-VP16 FLuc | RORgamma inh
Brc1ccc2[nH]c3c(c2c1)CCC3 | -5% | -12% | 4% | 4% | 9%
O=C(NCC1CCCN(Cc2cccc(C(F)(F)F)c2)C1)c1ccc(F)cc1 (stereo not given) | -27% | u | 4% | -3% | 0%
O=C(Nc1ccc(S(=O)(=O)N2CCOCC2)cc1)c1ccc([N+](=O)[O-])o1 | 1µM* | 2.6µM* | x | u | -11%
CC(C)CCN(C(=S)Nc1cccc(C(F)(F)F)c1)C(C)c1ccccn1 (stereo not given) | -30% | 1% | 4% | u | u
Cc1nc(N/N=C/c2ccc(O)cc2)c2cnn(-c3ccccc3)c2n1 | u | 23µM* | 3% | 5% | 42%
COc1ccc2nc3c(cc2c1)Cc1ccccc1-3 | x | x | 9% | 2.5µM* | 2.5µM*
O=C(COc1ccc2c3c(c(=O)oc2c1)CCC3)Nc1ccc(CCO)cc1 | -23% | 8% | 40µM* | -25% | -28%
CC(=O)Nc1cc(-c2ccc(N)nc2)cn2c(-c3cccc(C(F)(F)F)c3)cnc12 | u | 15µM* | x | x | x
Cc1nnc(NC(=O)CCSc2ccccc2)s1 | 14% | 0% | 3% | -3% | 34%
O=C1N/C(=C/c2ccc(Br)cc2)C(O)=C1C=NCc1ccccc1 | 2.9µM* | 2.3µM* | 3% | -9% | 25%
CCOc1ccc(OCCn2c(=S)[nH]c3c(N)ncnc32)cc1 | -22% | 0% | -3% | 4% | 2.5µM*
CCOC(=O)c1[nH]n(-c2ccc(Cl)cc2)c(=O)c1C | 7% | 1% | -2% | -16% | u
COc1ccc(N2CCN(c3oc(-c4ccc(OC)c(OC)c4)nc3C#N)CC2)cc1 | u | 18µM* | 3% | 2% | 5%
COc1cc(C(=O)Nc2nc3ccc(S(=O)(=O)N4CCOCC4)cc3s2)cc(OC)c1OC | u | -26% | 8% | 17% | 0%
COc1c2c(cc3c1C(CC(O)Cc1ccccc1)N(C)CC3)OCO2 (stereo not given) | u | 10µM* | x | 3% | 36%
CCn1cc(C(=O)O)c(=O)c2cc(F)c(N3CCNC(C)C3)c(F)c21 (stereo not given) | 15µM* | u | -12%[56.1 µM] | 4% | 1%
COc1ccc(/C=N/n2cnc3c([nH]c4ccc(F)cc43)c2=O)cc1CSc1ccccn1 | 1.2µM* | 7.3µM* | 4% | -4% | -5%
CCCN1CCC(=O)N([C@H](CSc2ccc(C)cc2)CC(C)C)CC1 | 21µM* | 16µM* | 1% | -12% | 0%
C=CCN(c1ccccc1)S(=O)(=O)c1cccc(C(=O)NC2CCN(Cc3ccccc3)CC2)c1 | 13µM* | 18µM* | -16%[0.505 µM] | x | x
COc1ccc(O[C@H]2C=C[C@@H](c3ccccc3)O[C@H]2COC(=O)CC/C(C)=N\OC[C@@H](C)[C@H](OCc2ccccc2)C(C)C)cc1 | x | x | 6%[21 µM] | -3%[10 µM] | 16%[10 µM]
Cc1ccc(OCC(=O)Nc2ccc3nc(SCC(=O)N4CCOCC4)sc3c2)cc1 | u | 21µM* | -4% | x | x
C=CCNC(=O)c1ccc2nccnc2c1 | -15% | -5% | -5% | 9% | u
O=C(/C=C/c1ccccc1Cl)Nc1cccc(O)c1 | u | u | 5% | 2.5µM* | 0.32µM*
Cc1ccccc1C(=O)N1CCN(c2ncnc3c2cnn3-c2ccccc2)CC1 | 21µM* | 23µM* | 7% | 1% | u
Cc1ccc(Cl)cc1N1CCN(C(=O)c2ccc3c(c2)N(Cc2ccccc2)CCS3)CC1 | 16µM* | 23µM* | 1% | x | x
SMILES | DT40 TDP1 CPT | TDP1 cell noCPT | TDP1 inh | Gal4-VP16 FLuc | RORgamma inh
COc1ccc(-c2cc3ccc(O)cc3oc2=O)cc1OC | 4% | 3% | 79µM* | 3% | 7%
COc1cc(-c2ccccc2)nc(N)n1 | 0% | -1% | -3% | u | -20%
Cc1ccc(OC(=O)c2ccc([N+](=O)[O-])cc2Cl)cn1 | -4% | 0% | x | -11% | 14%
CN(C)S(=O)(=O)c1ccc2c(c1)nc(CCC(=O)Nc1ccc(N3CCOCC3)cc1)n2C | 1% | -1% | 0% | 1% | 35%
CCN1C(=O)/C(=C\c2ccc(-c3cccc(C(=O)OC)c3)o2)SC1=Nc1ccc(C(=O)O)cc1 | x | x | x | 1% | 15%
COc1ccc(O[C@H]2C=C[C@@H](c3ccccc3)O[C@H]2COC(=O)CC/C(C)=N/O[C@@H]2O[C@H](COC(C)=O)[C@H](OC(C)=O)[C@H](OC(C)=O)[C@H]2OC(C)=O)cc1 | x | x | 7%[21 µM] | -7%[10 µM] | 26%[10 µM]
N/C(=N\OC(=O)CCC1CCCC1)c1ccc(Br)cc1 | 0% | -6% | -13% | 17% | -15%
COC(=O)c1nn(-c2ccccc2)c(Cl)c1/C=N/OCc1ccc(Cl)cc1Cl | 16µM* | 29µM* | 2% | -9% | -1%
COc1ccc(C/C(C)=N/NC(=S)Nc2ccccc2)cc1 | u | u | 5% | u | 20µM*
CCN(C(=O)c1cc(Cl)ccc1OC)c1ccccc1C | u | 21µM* | -2% | -4% | 14%
CSc1nn2cc(CCN3CCOCC3)c(-c3ccc(F)cc3)nc2c1C#N | -5% | u | 0% | -12% | 13%
CCc1ccc(S(=O)(=O)Nc2ccc(-c3ccc(N4CCCC4)nn3)cc2)cc1 | -22% | -15% | -1% | x | x
CSc1cccc(NS(=O)(=O)c2ccc3c(c2)CCN3C(C)=O)c1 | 9.2µM* | 3.7µM* | x | 4.5µM* | u
O=C(O)COc1cccc(NC(=O)c2ccccc2)c1 | -24% | -15% | 0% | 1% | u
CC(=O)Oc1ccc2c(=O)c(/C=N/c3cc(=O)[nH]c(=S)[nH]3)coc2c1 | -14% | -17% | 79µM* | 6% | -14%
CCCSc1nnc(-c2cnn(-c3ccccc3)c2-n2cccc2)n1C | 18µM* | 15µM* | 4% | u | 11%
CC(O)C(=O)N/N=C/c1cccc2ccccc12 (stereo not given) | 14% | u | 8% | 9% | -2%
CCc1noc(C)c1C(=O)Nc1nc(-c2ccc(OC)cc2)cs1 | u | 13µM* | x | x | x
Cc1cccc(-n2ncc3c(N4CCC(C)CC4)ncnc32)c1 | u | u | -6% | u | -36%
O=C(O)COc1ccccc1/C=N/NC(=O)Cc1ccccc1 | -18% | 17% | x | 1% | 14%[1.91 µM]
CC(C)(C)c1ccc(NC(=O)N2CCCN(c3c(Cl)cncc3Cl)CC2)cc1 | 16µM* | 7.3µM* | 0% | u | 17%
COc1ccc(CCN(Cc2nc3ccccc3c(=O)[nH]2)C(=O)C2CC2)cc1 | -20% | -20% | -5% | 13µM* | 3.2µM*
O=C(C1CC1)N1CCC(Oc2cccc(C(=O)N3CCCCC3CCO)c2)CC1 (stereo not given) | -26% | 11% | 7% | -1% | 13%
